Source: PubChem (Broad Institute)
EZH2 inh: inhibitors of human EZH2/PRC2 methyltransferase. Q15910. PRC2 H3K27 methylation, DELFIA TRF, 1 h. inhibition, % at 12.5 µM. hit rate 0.35% among 57,000;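 active = mean inhibition of replicates at least 50% and every single replicate also reaching 50%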;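 note: dimethyl H3K27 on biotinylated H3 21-44 peptide detected by antibody; plate controls were median neutral control wells for no effect and median positive control wells for full effect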
Numbers without * were called inactive. The entries come from a sample that favours hits as a whole.

Screening CS(=O)(=O)N(CC(=O)Nc1ccc(Cl)c(C(F)(F)F)c1)c1cccc(C(F)(F)F)c1 returned EZH2 inh 22.
Screening CCCCCCCCCCC(C)(C)C(=O)Nc1c(OC)cc(OC)cc1OC returned EZH2 inh 85*.
For Brc1ccc2noc(-c3ccccc3)c2c1 the results were EZH2 inh 63*.
N#Cc1c(-c2ccccc2)nc(SCC(=O)Nc2ccc(Oc3ccccc3)cc2)[nH]c1=O was read as EZH2 inh 87*.
`O=C(NO)c1cccc(C(=O)N/N=C/c2ccc(O)cc2O)c1` gave EZH2 inh -3.
For N#Cc1ccccc1OCCCCSc1ncccn1 the results were EZH2 inh 12.
For COc1ccc(CNC(=O)CCn2c(=O)c3sccc3n(Cc3cc(C)ccc3C)c2=O)cc1 the results were EZH2 inh -18.
`COC(=O)CCCCCCC(=O)N/N=C/c1cccnc1` gave EZH2 inh 24.
N#C/C(=C\c1ccc(O)c(O)c1)C(=O)c1ccc(O)c(O)c1 was read as EZH2 inh 94*.
Screening COC(=O)c1ccccc1NC(=O)c1cccc(NC(=O)COc2ccccc2)c1C returned EZH2 inh 17.
`CO[C@@H]1CN(C)C(=O)c2ccc(NS(=O)(=O)c3cccc(F)c3)cc2OC[C@H](C)N(Cc2cc(F)ccc2F)C[C@@H]1C` gave EZH2 inh 54*.
For CC1(C)CC[C@]2(C(=O)O)CC[C@]3(C)C(=CCC4[C@@]5(C)C[C@@H](O)[C@H](O)[C@@](C)(CO)C5CC[C@]43C)[C@@H]2[C@@H]1O (some centres undefined) the results were EZH2 inh 55*.
Screening Cc1ccc(C(=O)COc2cccc(NC(=O)c3ccc(Br)cc3)c2)cc1C returned EZH2 inh -3.
CC(C)c1ccc2oc(-c3ccc(Cl)c(NC(=O)COc4ccc([N+](=O)[O-])cc4)c3)nc2c1 was read as EZH2 inh -3.
C[C@@H]1CN([C@H](C)CO)S(=O)(=O)c2ccc(Br)cc2O[C@H]1CN(C)Cc1cccc(C(=O)O)c1 was read as EZH2 inh 1.
O=C(CCCCCCC(=O)Nc1ccccc1O)N/N=C/c1ccc(O)c(O)c1 was read as EZH2 inh -27.
For Cc1ccc(NC(=O)C(C)Sc2nccc(C)n2)cc1 (centres undefined) the results were EZH2 inh -16.
For COc1ccc(OCC(=O)Nc2cc(-c3nnc(OC)c4ccccc34)ccc2N2CCCCC2)cc1 the results were EZH2 inh -3.
`COC(=O)C1=CO[C@@H](O[C@@H]2O[C@H](CO)[C@@H](O)[C@H](O)[C@H]2O)[C@H]2[C@@H]1C=CC21C=C(C(C)O)C(=O)O1` (some centres undefined) gave EZH2 inh 13.
For Cc1cc(C(=O)CSc2nnc3sc4ccccc4n23)c(C)n1Cc1ccccc1 the results were EZH2 inh 22.
Screening Fc1ccccc1CSc1nnc(-c2cnccn2)n1Cc1ccco1 returned EZH2 inh 2.
[N-]=[N+]=Nc1cccc(C(=O)N2CCC3(CC2)C(=O)NCN3c2ccccc2)c1 was read as EZH2 inh 5.
COc1ccc2c(c1)cc(C)c1nnc(SCC(=O)Nc3cccc(C(C)=O)c3)n12 was read as EZH2 inh -16.
COC(=O)[C@@]1(Cc2ccccc2CN=[N+]=[N-])N=C(c2ccc(OCCCO)cc2)O[C@H]1c1ccccc1CN=[N+]=[N-] was read as EZH2 inh 27.
For Cc1ccc(S(=O)(=O)N(C)CC(=O)Nc2ccc(C(F)(F)F)cc2)cc1 the results were EZH2 inh -10.
For O=[N+]([O-])c1cccc(S(=O)(=O)NCCOc2cccc(Cl)c2Cl)c1 the results were EZH2 inh 1.
